From PubChem BioAssay AID602454 (National Center for Advancing Translational Sciences (NCATS), 2012) come the findings set out here.

Results filed as inconclusive are left out. Active and inactive are the calls of the source. How the calls were made is not given here.

The first test in a line: qHTS Assay for Inhibitors of Influenza NS1 Protein Function: Viral Replication TCID50. To be noted: Influenza virus replication in cells, at 10 µM, stronger effect = lower value. From the text:
Influenza is a world-wide public health problem and emerging forms of the virus have the potential to cause a pandemic of equal or greater magnitude to the outbreaks recorded in 1918, 1957 or 1968. Vaccine development is proceeding and there also exist two classes of anti-influenza compounds. However these therapeutic modalities are neither fully effective nor widely enough available to fulfill global needs. In addition their potential usefulness against newly emergent strains is not known. Efforts are needed to develop novel agents against influenza virus, including broad-spectrum agents. Identification of small molecules that inhibit NS1 function either directly or by interfering with specific cellular pathways may be a key to increasing our defense against the virus.
We have miniaturized and optimized a cell based assay in which NS1 from influenza A is expressed in the budding yeast S. cerevisiae. NS1 is a multi-functional protein that counters the host innate immune response and facilitates viral versus cellular gene expression. Expression of NS1 causes a pronounced slow growth phenotype in yeast due to its intrinsic molecular activities. Small molecules that suppress the slow growth phenotype can be identified by a straightforward growth recovery assay using optical density (OD) as the measurement. The same yeast strain not expressing NS1 was used as positive control in the yeast growth recovery assay.
Hits resulting from the primary screen and other follow-up screens, were tested in two concentrations in this viral replication assay.
NIH Chemical Genomics Center [NCGC]
NIH Molecular Libraries Probe Centers Network [MLPCN]
Assay Submitter (PI): Daniel Engel, University of Virgina
Cell monolayers were infected at an m.o.i. of 0.1 for 48 h in the presence or absence of the compound, which was added at the beginning of infection. Virus titres were determined by TCID50 analysis (Reed, L. J. & Muench, H. (1938). A simple method of estimating fifty per cent endpoints. Am J Epidemiol 27, 493-497)
For orientation: In qHTS, concentration-response curves come from the screen itself.
For `COc1cc(-c2c(C#N)c(N)nc3c2c(C)nn3-c2ccc(C)cc2)cc(OC)c1OC`, the viral titer (log10 TCID50) was 8.66 (active).
With `COc1cc(-c2c(C#N)c(N)nc3c2c(C)nn3-c2ccc(C)c(C)c2)ccc1O`, the viral titer (log10 TCID50) was 8.5 (active).
Take `COc1cc(-c2c(C#N)c(N)nc3c2c(C)nn3-c2ccc(C)cc2)ccc1O`: the viral titer (log10 TCID50) is 8.5 (active).
Take `COc1cc(-c2ccnc3c2c(C)nn3-c2ccccc2)ccc1O`: the viral titer (log10 TCID50) is 9 (active).
For `COc1cc(-c2c(C(=O)O)cnc3c2c(C)nn3-c2ccc(F)cc2)ccc1O`, the viral titer (log10 TCID50) is 8.5 (active).
Regarding `COc1ccc(-c2c(C#N)c(=O)[nH]c3c2c(C)nn3-c2ccccc2)cc1OC`, the viral titer (log10 TCID50) is 8.66 (active).
Regarding `COc1ccc(-c2c3c(C)nn(-c4ccccc4)c3nc3[nH]c(=O)[nH]c(=O)c23)cc1OC`, the viral titer (log10 TCID50) is 8.33 (active).
Consider `COc1ccc(-c2c(C#N)c(N)nc3c2c(C)nn3-c2ccccc2)cc1OC`, for which the viral titer (log10 TCID50) was 8.66 (active).
For the molecule `CCOc1cc(-c2c(C#N)c(=O)[nH]c3c2c(C)nn3-c2ccc(F)cc2)ccc1O`, the viral titer (log10 TCID50) is 8.66 (active).
With `COc1ccc(-c2c(C#N)c(=O)[nH]c3c2c(C)nn3-c2ccc(F)cc2)cc1OC`, the viral titer (log10 TCID50) was 9 (active).
Turning to `COc1cc(-c2ccnc3c2c(C)nn3-c2ccc(F)cc2)ccc1O`, the viral titer (log10 TCID50) was 8.68 (active).
Same read-out and setting: next, `COc1cc(-c2c(C#N)c(N)nc3c2c(C)nn3-c2ccc(F)cc2)ccc1O`: 6 (active); `COc1cccc(-n2nc(C)c3c(-c4ccc(O)c(OC)c4)ccnc32)c1`: 9 (active); `COc1cc(-c2ccnc3c2c(C)nn3-c2cccc(F)c2)ccc1O`: 9 (active).
On the same count and under the same terms, the result for `COc1ccc(-c2c(C#N)c(N)nc3c2c(C)nn3-c2ccc(C)cc2)cc1OC` reads 9 (active); that for `Cc1nn(-c2ccccc2)c2nc3[nH]c(=O)[nH]c(=O)c3c(-c3ccc4c(c3)OCO4)c12`, 8.33 (active).
On the same count and under the same terms, the result for `COc1ccc(-c2c3c(C)nn(-c4ccccc4)c3nc3[nH]c(=O)[nH]c(=O)c23)cc1O` reads 8.66 (active); that for `COc1cc(-c2c(C#N)c(N)nc3c2c(C)nn3-c2ccc(F)cc2)cc(OC)c1OC`, 9 (active).
Regarding `COc1cc(-c2c(C#N)c(N)nc3c2c(C)nn3-c2ccc(C)c(C)c2)cc(OC)c1OC`, the viral titer (log10 TCID50) was 9 (active).
Consider `COc1cc(-c2c(C#N)c(=O)[nH]c3c2c(C)nn3-c2ccccc2)ccc1O`, for which the viral titer (log10 TCID50) was 7.66 (active).

The same test, now with this note: Influenza virus replication in cells, viral titer, at 5 µM, stronger effect = lower value.
Consider `COc1cc(-c2c(C#N)c(N)nc3c2c(C)nn3-c2ccc(C)cc2)cc(OC)c1OC`, for which the viral titer (log10 TCID50) was 9.
For the molecule `COc1cc(-c2c(C#N)c(N)nc3c2c(C)nn3-c2ccc(C)c(C)c2)ccc1O`, the viral titer (log10 TCID50) came to 8.66.
`COc1cc(-c2c(C#N)c(N)nc3c2c(C)nn3-c2ccc(C)cc2)ccc1O` displayed a viral titer (log10 TCID50) of 8.5.
`COc1cc(-c2ccnc3c2c(C)nn3-c2ccccc2)ccc1O` gave a viral titer (log10 TCID50) of 9.
Same read-out and setting: next, `COc1cc(-c2c(C(=O)O)cnc3c2c(C)nn3-c2ccc(F)cc2)ccc1O`: 8.88.
Molecule `COc1ccc(-c2c(C#N)c(=O)[nH]c3c2c(C)nn3-c2ccccc2)cc1OC` registered a viral titer (log10 TCID50) of 9.
The same measure, in the same setting: the result for `COc1ccc(-c2c3c(C)nn(-c4ccccc4)c3nc3[nH]c(=O)[nH]c(=O)c23)cc1OC` reads 9; that for `COc1ccc(-c2c(C#N)c(N)nc3c2c(C)nn3-c2ccccc2)cc1OC`, 9; that for `CCOc1cc(-c2c(C#N)c(=O)[nH]c3c2c(C)nn3-c2ccc(F)cc2)ccc1O`, 9.
In the case of `COc1ccc(-c2c(C#N)c(=O)[nH]c3c2c(C)nn3-c2ccc(F)cc2)cc1OC`, the viral titer (log10 TCID50) was 9.
Same read-out and setting: the result for `COc1cc(-c2ccnc3c2c(C)nn3-c2ccc(F)cc2)ccc1O` reads 8.88.
Same read-out and setting: next, `COc1cc(-c2c(C#N)c(N)nc3c2c(C)nn3-c2ccc(F)cc2)ccc1O`: 7.66; `COc1cccc(-n2nc(C)c3c(-c4ccc(O)c(OC)c4)ccnc32)c1`: 9.
On the same count and under the same terms, next, `COc1cc(-c2ccnc3c2c(C)nn3-c2cccc(F)c2)ccc1O`: 9; `COc1ccc(-c2c(C#N)c(N)nc3c2c(C)nn3-c2ccc(C)cc2)cc1OC`: 9.
`Cc1nn(-c2ccccc2)c2nc3[nH]c(=O)[nH]c(=O)c3c(-c3ccc4c(c3)OCO4)c12` registered a viral titer (log10 TCID50) of 8.66.
In turn, `COc1ccc(-c2c3c(C)nn(-c4ccccc4)c3nc3[nH]c(=O)[nH]c(=O)c23)cc1O` came in with a viral titer (log10 TCID50) of 8.66.
For `COc1cc(-c2c(C#N)c(N)nc3c2c(C)nn3-c2ccc(F)cc2)cc(OC)c1OC`, the viral titer (log10 TCID50) turned out to be 9.
`COc1cc(-c2c(C#N)c(N)nc3c2c(C)nn3-c2ccc(C)c(C)c2)cc(OC)c1OC` came in with a viral titer (log10 TCID50) of 9.
Same read-out and setting: the result for `COc1cc(-c2c(C#N)c(=O)[nH]c3c2c(C)nn3-c2ccccc2)ccc1O` reads 8.5.
